Data on 98 molecules can be found in PubChem BioAssay AID1946 (Johns Hopkins Ion Channel Center, 2009).

The structures appear in SMILES notation. Out of some 2,400 compounds screened, about 180 (7.5%) were called active. The sample holds actives, similar compounds and a random draw of the others, so the mix is not that of the screen.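 Rule for the calls: active = readout below zero, meaning a drop past 3 SD under the dofetilide-free negative control mean; inactive = the rest.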

In this assay the target is Potassium voltage-gated channel subfamily KQT member 2 (Rattus norvegicus) (UniProt O88943). In words: KCNQ2 blockade in CHO cells – cell-based, FluxOR thallium flux, counter-screen for hERG block protector project, confirmation (AID 1946). As to conditions: FluxOR thallium flux fluorescence, at 10 µM, hits give low values, zero marks the 3-SD hit cutoff. For orientation: Counterscreens check selectivity or assay interference.
Potassium voltage-gated channel subfamily KQT member 2 (Rattus norvegicus), sequence (O88943 whole entry, looked up): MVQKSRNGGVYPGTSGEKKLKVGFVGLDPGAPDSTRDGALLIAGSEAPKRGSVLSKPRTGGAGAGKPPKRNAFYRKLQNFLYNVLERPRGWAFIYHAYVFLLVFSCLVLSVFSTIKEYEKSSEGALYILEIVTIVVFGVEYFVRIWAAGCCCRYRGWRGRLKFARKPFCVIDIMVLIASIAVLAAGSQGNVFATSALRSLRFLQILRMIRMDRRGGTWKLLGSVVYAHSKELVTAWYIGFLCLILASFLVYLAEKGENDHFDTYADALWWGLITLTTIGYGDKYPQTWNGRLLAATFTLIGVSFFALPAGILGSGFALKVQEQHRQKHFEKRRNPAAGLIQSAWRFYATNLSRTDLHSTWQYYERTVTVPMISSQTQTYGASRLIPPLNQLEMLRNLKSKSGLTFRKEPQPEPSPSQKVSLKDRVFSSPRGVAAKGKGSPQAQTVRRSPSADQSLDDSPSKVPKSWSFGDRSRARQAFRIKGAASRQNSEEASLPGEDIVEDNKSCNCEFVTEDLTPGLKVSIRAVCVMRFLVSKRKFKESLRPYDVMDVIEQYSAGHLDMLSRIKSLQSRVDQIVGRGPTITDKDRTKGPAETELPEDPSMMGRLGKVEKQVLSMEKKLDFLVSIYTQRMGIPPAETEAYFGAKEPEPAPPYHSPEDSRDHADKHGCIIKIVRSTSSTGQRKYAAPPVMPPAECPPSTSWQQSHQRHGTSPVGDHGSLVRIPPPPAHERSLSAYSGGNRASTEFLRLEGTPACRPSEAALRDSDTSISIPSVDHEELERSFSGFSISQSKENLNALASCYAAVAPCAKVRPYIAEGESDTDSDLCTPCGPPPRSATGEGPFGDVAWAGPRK
Consider `Cc1cc(C(=O)NP(=O)(N2CCOCC2)N2CCOCC2)c(C)n1-c1ccc(Br)cc1`, for which the activity change vs negative control was -0.1% (active). Next, `COc1ccc(C(=O)CC(=O)C(=O)Nc2ccc(C)cc2Cl)cc1`: 39.7% (inactive). The result for `COc1ccc(CCNC(=O)c2ccc3c(c2)OCO3)cc1` reads 5% (inactive). Next, `Oc1c(Cl)cc(Cl)cc1/C=N/c1ncn[nH]1`: 53.4% (inactive); `COC(=O)c1ccc(NC(=S)NC(=O)c2cc(-c3ccccc3)nc3ccccc23)cc1`: 28.9% (inactive). In the case of `COc1ccccc1-n1cnc2sc(C)c(C)c2c1=O`, the activity change vs negative control was 11.8% (inactive). For `COc1cccc(C2C3=C(N=c4s/c(=C\c5ccc(OCC(=O)O)cc5)c(=O)n42)c2ccccc2CC3)c1` (stereo not drawn), the activity change vs negative control was -16.7% (active).

`O=C(N/N=C/c1cc([N+](=O)[O-])ccc1O)c1ccc(COc2ccc3c(c2)CCC3)o1`: the activity change vs negative control was -19.7% (active). Next, `CCN(CC)CCCN1C(=O)c2oc3ccccc3c(=O)c2C1c1cccs1` (stereo not drawn): 44.2% (inactive); `NC(=O)CSc1nc2ccccc2c(=O)n1CCc1ccccc1`: 7.8% (inactive).

In the case of `Cc1ccc(/C(O)=C2\C(=O)C(=O)N(Cc3cccnc3)C2c2ccccc2[N+](=O)[O-])cc1` (stereo not drawn), the activity change vs negative control was -1.5% (active). The result for `O=C(CNC(=O)c1ccccc1)NCc1ccc(Cl)cc1` reads 10.8% (inactive); that for `Cc1ccc(-c2nc(N)s[n+]2-c2ccccc2)cc1`, 42.6% (inactive). The result for `COc1ccc(C(=O)NNC(=O)C(=O)NC2CCCCC2)cc1` reads 20.2% (inactive); that for `O=C(O)CSc1nc2ccccc2nc1Cc1ccccc1F`, 29.1% (inactive). The result for `Cc1csc(NC(=S)NC(=O)c2ccccc2)n1` reads 36.6% (inactive); that for `CC(=O)c1ccc(N2CCN(C(=O)Cc3ccccc3)CC2)c(F)c1`, -0.2% (active); that for `COc1ccc(CC(=O)Nc2ccc(-c3noc(-c4ccccc4OC)n3)cc2)cc1`, 7% (inactive).

As to `COc1cccc(/C=N/Nc2nc3ccccc3[nH]2)c1O`, the activity change vs negative control is 24.7% (inactive).

As to `CC(C)N1CC(C(=O)Nc2ccc(Cl)c(Cl)c2)CC1=O` (stereo not drawn), the activity change vs negative control was -0.8% (active). The result for `COc1ccccc1C(=O)NNC(=O)C(=O)Nc1cccc(Cl)c1C` reads 160% (inactive); that for `CC(C)CN1C(=O)/C(=C/c2cccs2)NC1=S`, 113% (inactive). The result for `Cc1ccc(S(=O)(=O)N2CCOCC2)cc1NC(=O)COC(=O)c1cccnc1Cl` reads -1.4% (active); that for `COc1ccc(NC(=O)CN2C(=O)S/C(=C/c3cccn3-c3ccc(C(=O)O)cc3)C2=O)cc1`, 1% (inactive); that for `CC1CCN(C(=S)NC(=O)c2ccc(C(C)(C)C)cc2)CC1`, 38.5% (inactive). The result for `Cn1c(=S)[nH]c2sc3c(c2c1=O)CCC(C(C)(C)C)C3` (stereo not drawn) reads 99.8% (inactive); that for `O=C(Nc1cccn(Cc2c(Cl)cccc2Cl)c1=O)c1ccccc1Cl`, -1.1% (active); that for `O=C(NC(=S)N(CCCCO)C1CCCCC1)c1sc2ccccc2c1Cl`, 53.8% (inactive). Consider `Cc1cccc(C(=O)NC(=S)N2CCc3ccccc3C2)c1`, for which the activity change vs negative control is 50.3% (inactive). On to `Cc1nn(CC(=O)Nc2ccc(C(=O)N3CCCC3)cc2)c(=O)c2ccccc12`, for which the activity change vs negative control was 32.9% (inactive). The result for `CC(NC(=O)NC1CCCCC1)c1ccccc1` (stereo not drawn) reads 57.6% (inactive).

In the case of `C=CCn1c(SCC(N)=O)nc2scc(-c3ccc(C)o3)c2c1=O`, the activity change vs negative control is 33% (inactive).

With `Cc1c(-c2ccccc2)sc2nc[nH]c(=S)c12`, the activity change vs negative control is 75% (inactive). The result for `C#CCN1C(=O)S/C(=C\c2ccc(-c3ccc(C(=O)O)cc3C)o2)C1=O` reads 7.6% (inactive); that for `COc1cccc(OC)c1C(=O)NC(=S)N1CCN(c2ccc(C(F)(F)F)cc2[N+](=O)[O-])CC1`, -6% (active).

With `Cc1cccc(NC(=S)NC(=O)c2ccc(Br)o2)c1C`, the activity change vs negative control is 27.3% (inactive). Next, `CCCN(CCC)C(=S)NC(=O)c1ccc(-c2ccccc2)cc1`: 106% (inactive); `CCC1=NN(C(=O)c2ccc(Cl)cc2)C(O)(c2ccccc2)C1` (stereo not drawn): -0.9% (active). Next, `N#Cc1ccc(-c2ccc(OCC(=O)Nc3cccnc3)cc2)cc1`: 13.9% (inactive); `Cc1sc2ncnc(SCC(=O)c3ccc(O)cc3O)c2c1C`: 24.3% (inactive). The result for `CCCn1c(SCN2C(=O)c3ccccc3C2=O)nc2cc(Cl)ccc2c1=O` reads 50.5% (inactive); that for `CCCCCn1c(=S)[nH]c2ncccc2c1=O`, 48.4% (inactive).

In the case of `O=C(NNc1nc2c(F)cccc2s1)c1cc(=O)c2ccccc2o1`, the activity change vs negative control was 4.5% (inactive). Next, `CCC(C)c1ccccc1NC(=S)NC(=O)c1ccco1` (stereo not drawn): 82% (inactive). On to `COc1ccccc1C(=O)NNC(=O)C(=O)NC1CCCCC1`, for which the activity change vs negative control is 71.2% (inactive).

In the case of `COCCCNC(=O)CCc1nnc(Cc2ccc(-c3ccccc3)cc2)o1`, the activity change vs negative control is 26.3% (inactive). Next, `C=CCc1cccc(C2Nc3ccccc3C(=O)N2O)c1O` (stereo not drawn): 19% (inactive); `Cc1cc(C)c(C(=O)c2ccc(C(=O)N3CCCCC3)cc2)c(C)c1`: 32.9% (inactive); `OC(CCN1CCOCC1)c1ccccc1` (stereo not drawn): -2.1% (active). Turning to `O=C(CCC1CCCC1)NNC(=O)c1cccc(Cl)c1`, the activity change vs negative control was 39.5% (inactive). Next, `Oc1c(Cl)cc(Cl)cc1C=Nc1ccc(Br)cc1`: 60.6% (inactive); `COc1ccc(OC)c(S(=O)(=O)Nc2ccc(O)c3ccccc23)c1`: 1.4% (inactive). Turning to `COc1ccc(OCC(=O)NNC(=O)C(=O)Nc2ccc(C)cc2)cc1`, the activity change vs negative control was 7.7% (inactive). The result for `COc1ccc(NC(=S)NC(NC(=O)c2cccc3ccccc23)C(Cl)(Cl)Cl)c([N+](=O)[O-])c1` (stereo not drawn) reads -0.3% (active). Turning to `CC(C)c1nc2sc3c(=S)nc[nH]c3c2c2c1CCC2`, the activity change vs negative control is 45.5% (inactive). Next, `Cc1ccc(S(=O)(=O)N2CCOCC2)cc1NC(=O)CSc1nc2ccccc2c(=O)n1Cc1ccccc1`: 13.7% (inactive).

In the case of `CC(=O)CSc1ncnc2sc3c(c12)CCC(C)C3` (stereo not drawn), the activity change vs negative control is 111% (inactive). The result for `CCCCOc1ccc(-c2c(C#N)c(N)[nH]c(=S)c2C#N)cc1` reads 21.3% (inactive); that for `O=c1c2cc(Cl)ccc2nc(-c2ccc([N+](=O)[O-])cc2)n1O`, 54.4% (inactive); that for `Cc1cccc(/C=N/n2c(COc3ccccc3)n[nH]c2=S)c1`, 14.1% (inactive). On to `O=C(COc1ccccc1)Nc1ccc(S(=O)(=O)Nc2ccccn2)cc1`, for which the activity change vs negative control is 0.2% (inactive).

As to `CCOc1ccc(C(=O)N(CN2CCCC2=O)c2ccc(C)cc2)cc1`, the activity change vs negative control is 44.8% (inactive). The result for `S=c1nc(Cc2ccc(Cl)cc2)[nH]c2ccccc12` reads 51.9% (inactive); that for `CCc1nc(C)ccc1OCC(=O)N1CCc2c([nH]c3ccccc23)C1c1ccccn1` (stereo not drawn), -3.7% (active); that for `COC(=O)c1ccc(C2C(C#N)=C(N)Oc3cc(O)ccc32)cc1` (stereo not drawn), 12.7% (inactive). The result for `CCSc1nnc(NC(=O)CC(C)C)s1` reads 10.8% (inactive); that for `O=C(NC(=S)N1CCCc2ccccc21)c1ccccc1`, 21.6% (inactive); that for `Cc1ccc(C(=O)N/N=C(/CC(=O)c2cccs2)C(F)(F)F)cc1`, 28.2% (inactive). Next, `CC1CCCN(C(=O)COC(=O)c2cc(-c3cccs3)nn2-c2ccccc2)C1` (stereo not drawn): -2.5% (active); `CCOC(=O)N/N=C/C=C/c1ccccc1[N+](=O)[O-]`: 28.8% (inactive); `Cc1nn(C(=O)CNC(=O)c2ccccc2)c(C)c1C`: 46.6% (inactive).

Regarding `CC(=O)Nc1ccccc1C(=O)C(=O)Nc1ccc(Cl)cc1`, the activity change vs negative control is 5.3% (inactive). The result for `Cn1cc(/C=N/n2cnc3scc(-c4ccc(Cl)cc4)c3c2=O)c2ccccc21` reads 9% (inactive); that for `CCCOc1ccc(C(=O)NNC(=S)NC(=O)c2cccs2)cc1`, -12.7% (active).

Turning to `O=C(NC(=S)N1CCCCCC1)c1ccc(Cl)cc1Cl`, the activity change vs negative control is 30.8% (inactive). As for `O=c1c2[nH]c3ccccc3c2nc2n1CCCS2`, the activity change vs negative control was 30.9% (inactive). The result for `CCOC(=O)C(=CNc1ccc(N2CCOCC2)cc1)C(=O)OCC` reads 29.7% (inactive); that for `C=Cc1ccc(Cn2c(=O)n(CCCOC)c(=O)c3sccc32)cc1`, -5.9% (active); that for `O=C(O)c1cc(NN=C2c3ccccc3-c3ccccc32)ccc1Cl`, 63.8% (inactive). The result for `Cc1cccc(NC(=O)CN2C(=O)S/C(=C\c3cccn3-c3cccc(C(=O)O)c3)C2=O)c1` reads 5.2% (inactive).

Regarding `Oc1c(Br)cc(Br)cc1C=Nc1ccc2[nH]ncc2c1`, the activity change vs negative control is 54.4% (inactive).

Regarding `Cn1c(=O)c2sccc2n(Cc2cccc(Br)c2)c1=O`, the activity change vs negative control is 10.6% (inactive).

As to `CCc1c(C)sc(NC(=O)CN2CCN(C(=O)c3ccco3)CC2)c1C(=O)OC`, the activity change vs negative control was 44.4% (inactive). For `O=c1c2ccccc2[nH]c(=S)n1CCC1=CCCCC1`, the activity change vs negative control is 49.3% (inactive). The result for `CCC1(C)Cc2c(sc3nc(SC)[nH]c(=S)c23)CO1` (stereo not drawn) reads 131% (inactive); that for `Cc1ccnc(SCCn2c(N3CC(C)OC(C)C3)nc3c2c(=O)n(C)c(=O)n3C)n1` (stereo not drawn), -2% (active); that for `Cc1cccc(N2CCN(C(=O)Cc3c(C(=O)O)[nH]c4ccc(Cl)cc34)CC2)c1C`, 38.6% (inactive). Turning to `Cc1ccc(-n2ncc3c(SCC(=O)NNC(=O)c4ccco4)ncnc32)cc1`, the activity change vs negative control is 35.7% (inactive). Next, `Cc1ccc2cc(CCNC(=O)C(=O)c3c(C)[nH]c4ccccc34)c(=O)[nH]c2c1`: 0.8% (inactive); `Cn1c(O)c(N=NC(=S)Nc2ccccc2F)c2cc(S(=O)(=O)N3CCOCC3)ccc21`: 4% (inactive). The result for `COc1ccccc1C(=O)COC(=O)c1ccc(-n2cnnn2)cc1` reads -0.2% (active); that for `Cc1ccc(C(=O)c2ccccc2C(=O)O)c(O)c1`, 6.4% (inactive). Next, `O=C(COc1ccc([N+](=O)[O-])cc1)Nc1cccnc1`: -4.2% (active). In the case of `Cc1cccc(NC(=O)CN2C(=O)S/C(=C\c3ccc(-c4cccc(C(=O)O)c4C)o3)C2=O)c1`, the activity change vs negative control is -0.8% (active).

Consider `O=C(NC(=S)Nc1cccc(C(F)(F)F)c1)c1csnn1`, for which the activity change vs negative control is 138% (inactive). Next, `CSC(=S)N/N=C/c1ccccc1`: 71% (inactive); `COc1ccc(C(=O)O)cc1S(=O)(=O)Nc1cccc(C(F)(F)F)c1`: 8% (inactive). Next, `CCN(CC)c1ccc(/C=c2\sc3nnc(-c4ccccc4Cl)n3c2=O)cc1`: -3.9% (active).
